# Nrf2 block – Nrf2 qHTS screen for inhibitors; A549 ARE-Fluc reporter, luciferase luminescence, 18-24 h; Potency, µM (highest dose often 46 µM), usual class: inhibitors; 360,000 tested, 2.1% active; AID 504444, 2011; also: nearly all actives have a fitted effect of over 60% in size
#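 A549 ARE_Fluc cells, 5000/well, 5% FBS OPTI-MEM; compounds in dose-response, 18-24 h at 37 °C/5% CO2; CellTiter-Fluor viability read (Ex 405/Em 525), then BugLite luciferase luminescence = Nrf2 activity.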
# Giardia killer – Small Molecules that selectively kill Giardia lamblia: qHTS. Giardia lamblia trophozoite viability. activity change, % at 7.66 µM, hits read low. 340,000 tested, 0.15% active. AID 540267, 2011; in the data active = activity change below about -80%; inconclusive = between about -30% and that limit;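 also: parasites exposed to compound for two days anaerobically before the ATP read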
#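 ATP-content bioluminescence gauges trophozoite survival. Cells (100/well) receive compound and incubate anaerobically for 48 hrs at 37 deg C; detection reagent follows for 15-30 min at room temperature.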
# Nrf2 activator – qHTS of Nrf2 Activators | AREc32 ARE-luciferase reporter (MCF7-derived line), luminescence, 24 h | Potency, µM (top dose mostly 46.1 µM), actives largely listed as activators | 410,000 tested, 0.31% active | AID 624171, 2012; also: nearly all actives have a fitted effect of over 65% in size
#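 AREc32_Fluc, 1000 cells/well, OPTI-MEM + 5% FBS, o/n 37 deg C 5% CO2; 23 nL cpd by pin tool, 24 hr; Steady-Glo 30 min RT, luminescence.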
# mIDH1 inhibitor – qHTS for Inhibitors of mutant isocitrate dehydrogenase 1 (IDH1): qHTS; Isocitrate dehydrogenase [NADP] cytoplasmic (Homo sapiens), O75874; IDH1-R132H enzyme, NADPH consumption, diaphorase/resazurin fluorescence; Potency, µM (doses to about 76.6 µM), usual class: inhibitors; 390,000 tested, 0.093% active; AID 602179, 2012; also: nearly all actives have a fitted effect of over 65% in size
#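 IDH1-R132H (0.5 ug/mL) preincubated 30 min with compound, then NADPH (0.016 mM) and alpha-KG (2 mM) added; 80 min at RT, pH 7.5. Remaining NADPH coupled via diaphorase/resazurin to fluorescence (540/590 nm); concentration-response curves normalized to no-enzyme control.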
# Apoferritin bind – qHTS Assay for Identification of Novel General Anesthetics. Potency, µM (highest dose often 77.5 µM), actives largely listed as inhibitors. Ferritin light chain (Equus caballus), P02791. 350,000 tested, 0.074% active. apoferritin/1-aminoanthracene competitive binding, fluorescence; also: nearly all actives have a fitted effect of over 20% in size
# Target sequence (P02791 2-175 limits assumed): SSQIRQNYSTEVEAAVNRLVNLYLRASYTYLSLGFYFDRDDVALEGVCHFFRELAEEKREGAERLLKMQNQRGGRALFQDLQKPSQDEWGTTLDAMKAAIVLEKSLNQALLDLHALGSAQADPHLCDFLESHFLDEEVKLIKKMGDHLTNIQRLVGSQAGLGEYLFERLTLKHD
#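 Read-out: endpoint 1-AMA fluorescence, excitation 380 nm and emission 535 nm, after compounds sit 10 min at room temperature with 10 uM horse-spleen apoferritin in 50% saturated 1-AMA/PBS. Values come from four-parameter Hill fits.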
# A549 viability – Nrf2 qHTS screen for inhibitors: counterscreen for cytotoxicity | A549 ARE-Fluc cells, CellTiter-Fluor viability, 18-24 h | Potency, µM (series often up to 46 µM), hits mostly inhibitors | 390,000 tested, 0.16% active | AID 504648, 2011
#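 Cytotoxicity counterscreen: CellTiter-Fluor fluorescence was measured in A549 ARE_Fluc cells after 18-24 h of compound exposure in a concentration series. The subsequent BugLite luminescent read reports ARE-luciferase activity.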
# A number is an active result; i = inactive; ? = inconclusive; nt = no result given; [ ] = dose if it differs, or a comment. Hits are enriched below; roughly 2.3% of the tested compounds scored in any of these assays. Unless noted, calls follow the shape of the dose curve; as a rule, active = well fitted curve in the direction sought with a large enough effect; inconclusive = small, poorly fitted or top-dose-only effect, or another doubt; inactive = no such curve, though single readings can be large; an effect the other way counts as inactive or inconclusive.
SMILES,Nrf2 block,Giardia killer,Nrf2 activator,mIDH1 inhibitor,Apoferritin bind,A549 viability
O=C(c1ccco1)N1CCCC(c2nc(-c3ccc(S(=O)(=O)NCc4ccccc4)cc3)no2)C1 (stereo unspecified),10µM,i,i,i,i,i[1.84 µM]
COc1cc(CNc2ccc(N3CCOCC3)cc2)ccc1OCC(=O)NC(C)(C)C,16µM,i,i,i,i,i
Cc1c(Cc2ccccc2)c(=O)n2c([nH]c3ccccc32)c1C#N,14.6µM,i,i,i,i,i
Cc1nc(Cl)c(C(=O)NCc2ccccc2)c(C)c1Cl,?,i,i,i,i,i
COC(=O)c1cc(CSc2nnc(-c3ccccc3)c(-c3ccccc3)n2)oc1C,20.6µM,i,i,i,i,i
O=C(NCCOc1ccccc1F)c1cccc(S(=O)(=O)N2CCN(c3ccccc3)CC2)c1,4.6µM,i,i,i,nt,i
CCCCn1cc(S(=O)(=O)c2cccc(C)c2)c(=O)c2cc(F)c(N3CCOCC3)cc21,i,nt,i,i,?,i
CCCOc1ccc(C(=O)Nc2ccc(S(=O)(=O)NC3=NCCCCC3)cc2)cc1,18µM,i,i,i,nt,i
CCCc1ccc(-c2cc(C(=O)N/N=C/c3ccc([N+](=O)[O-])o3)c3ccccc3n2)cc1,10.3µM,-94.5,i,i,?,i
Cc1ccc(S(=O)(=O)C(C#N)c2nc3ccccc3nc2N2CC(C)OC(C)C2)cc1C (stereo unspecified),?,i,i,i,i,nt
O=C(NCCc1ccccc1)c1ccc2c(c1)OCCCO2,2.1µM,-89,i,i,i,i
CCSC(=O)NC12CC3CC(CC(C3)C1)C2,i,i,i,i,8.9µM,i
CC(C)CCNC(=O)Nc1ccc2c(c1)N(C)C(=O)CS2,i,i,i,i,?,i
COc1ccc(Br)cc1CC1C(=O)Nc2ccccc21 (stereo unspecified),7.3µM,nt,i,i,i,i
O=[N+]([O-])/C(Cl)=C(/NCCO)C(Cl)=C(Cl)Cl,i,-100,i,i,nt,?
COc1nn(CC(=O)N2N=C(C(F)F)CC2(O)C(F)F)cc1[N+](=O)[O-] (stereo unspecified),i,i,i,i,i,i
O=C1OCCC1Sc1nnc(-c2ccc(Cl)cc2Cl)o1 (stereo unspecified),9.2µM,i,i,i,i,i
COc1ccc(CN(C)C(=O)c2cccc(S(=O)(=O)N3CCN(c4ccccc4)CC3)c2)c(OC)c1OC,10µM,i,i,i,nt,i
CC[C@H](C)[C@H](N)C(=O)N[C@@H](CCCNC(=N)N)C(=O)N[C@@H](CCC(N)=O)C(=O)NCC(=O)N1CCC[C@H]1C(=O)N[C@@H](CCCCN)C(=O)N[C@@H](CCC(=O)O)C(=O)N1CCC[C@H]1C(=O)N[C@@H](Cc1ccccc1)C(=O)N[C@@H](CCCNC(=N)N)C(=O)N[C@@H](CC(=O)O)C(=O)N[C@@H](Cc1ccc(O)cc1)C(=O)N[C@H](C(=O)N[C@@H](CC(=O)O)C(=O)N[C@@H](CCCNC(=N)N)C(=O)N[C@@H](Cc1ccccc1)C(=O)N[C@@H](Cc1ccc(O)cc1)C(=O)N[C@@H](CCCCN)C(=O)N[C@H](C(=O)N[C@@H](CC(C)C)C(=O)O)[C@@H](C)O)C(C)C,nt,nt,nt,nt,i,nt
CCOC(=O)c1c(Nc2ccc(C)cc2)nnc(-c2ccccc2)c1-c1ccccc1,18µM,nt,i,i,i,i
O=C(NNC(=O)C(c1ccccc1)c1ccccc1)c1ccccn1,15µM,i,i,i,i,?
COc1ccc(-c2nc(N3CCN(S(=O)(=O)c4ccc(C)cc4)CC3)c3ccccc3n2)cc1,?,i,nt,nt,nt,i
C[C@H](CO)N1C[C@H](C)[C@H](CN(C)S(=O)(=O)c2ccc(F)cc2)Oc2ncc(Br)cc2C1=O,nt,nt,i,i,nt,nt
C=COCCCNc1ncnc2sc(-c3ccccc3)cc12,13µM,i,i,i,i,i
O=C(NCCc1nc2ccccc2n1Cc1ccccc1F)c1ccc(F)cc1,23.1µM,i,i,i,i,?
CCC(=O)N1CCCc2cc(S(=O)(=O)N3CCC(C(=O)NCc4ccc(F)cc4)CC3)ccc21,nt,nt,i,i,i,i
CCc1nnc(NC(=O)c2ccc(S(=O)(=O)N3CCCC(C)C3)cc2)o1 (stereo unspecified),?,i,i,i,i,i
COc1ccc(-c2cc(-c3nnc(COC(=O)C4CC4)o3)c3ccccc3n2)cc1OC,i,i,i,i,i,i
CCc1sc(-c2cc3cccc(OC)c3oc2=O)nc1-c1cc(C)ccc1C,i,i,nt,nt,nt,i
Cc1nc(NC(C)c2ccccc2)c2oc3ccccc3c2n1 (stereo unspecified),13µM,i,i,i,i,i

# Assay outcomes from PubChem BioAssay.
